Assay outcomes as filed in PubChem.
NPC1 prom act – qHTS Assay for NPC1 Promoter Activators. AID 485313, 2010. Potency, µM (titrated, usually from 9.22 µM), for inactives: at the highest dose activation, most hits filed as activators. actives 2.4% (n = 320,000). Huh7 NPC1 promoter luciferase reporter, 24 h; also: % of control where 0% means no effect; nearly all actives have a fitted effect of over 60% in size
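Readout is luciferase luminescence, reflecting NPC1 promoter activation in stably transfected Huh7 cells after 24 h compound exposure at 37 °C in reduced-serum medium with 10% FBS.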
Rab9 prom act – qHTS Assay for Rab9 Promoter Activators. Huh7 Rab9 promoter-luciferase reporter, luminescence, 24 h. Potency, µM (highest dose often 9.22 µM), for the others: top-dose activation, negative = inhibition, usual class: activators. actives 2.8% (n = 320,000); also: % of control where 0% means no effect; nearly all actives have a fitted effect of over 60% in size
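Using Huh7 cells stably transfected with Rab9 promoter–luciferase, compounds were incubated 24 h at 37 °C, 5% CO2; luciferase luminescence was read 10 min after reagent addition.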
FLuc counter – qHTS profiling assay for firefly luciferase inhibitor/activator using purifed enzyme and Km concentrations of substrates (counterscreen for miR-21 project); Luciferin 4-monooxygenase (Photinus pyralis), P08659; purified FLuc, Km substrates, luminescence inhibition; actives 6.9% (n = 360,000); Potency, µM (titrated, usually from 57.5 µM), for the others: at the top dose activity change, negative = inhibition, hits mostly inhibitors;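 also: plate controls were vehicle for no effect and reference inhibitor for full effect; nearly all actives have a fitted effect of over 55% in size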
Target sequence (P08659 whole entry, looked up): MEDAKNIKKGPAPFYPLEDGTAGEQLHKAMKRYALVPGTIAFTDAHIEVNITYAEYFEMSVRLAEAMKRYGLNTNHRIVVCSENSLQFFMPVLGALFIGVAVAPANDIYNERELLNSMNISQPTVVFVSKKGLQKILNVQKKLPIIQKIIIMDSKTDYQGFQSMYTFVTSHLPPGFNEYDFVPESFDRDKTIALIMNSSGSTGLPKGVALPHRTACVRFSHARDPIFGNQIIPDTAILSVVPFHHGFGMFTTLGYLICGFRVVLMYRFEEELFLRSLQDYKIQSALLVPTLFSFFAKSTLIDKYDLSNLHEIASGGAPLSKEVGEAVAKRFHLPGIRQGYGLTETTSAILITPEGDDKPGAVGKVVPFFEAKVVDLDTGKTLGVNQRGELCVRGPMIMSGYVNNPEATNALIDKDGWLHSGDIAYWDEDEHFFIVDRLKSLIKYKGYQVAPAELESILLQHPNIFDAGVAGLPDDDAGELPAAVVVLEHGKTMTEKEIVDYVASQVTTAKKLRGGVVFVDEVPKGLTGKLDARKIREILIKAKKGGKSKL
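Biochemical qHTS of compounds, final roughly 60 µM downward over six points, against 10 nM purified firefly luciferase using Km concentrations of substrates (10 uM D-luciferin, 10 uM ATP) in Tris acetate pH 7.5 buffer; luminescence output.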
ELG1 genotoxic – qHTS screen for small molecules that induce genotoxicity in human embryonic kidney (HEK293T) cells expressing luciferase-tagged ELG1 | HEK293T ELG1-luciferase reporter, luminescence, 16 h | Potency, µM (series often up to 46 µM), without a hit: at the highest dose activity change, positive = activation, actives largely listed as activators | actives 1.3% (n = 330,000) | AID 504466, 2011; also: % of control where 0% means no effect; nearly all actives have a fitted effect of over 60% in size
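16 hr compound incubation (37 °C, 5% CO2) of HEK293T cells carrying luciferase-tagged ELG1; luciferase then measured by ONE-Glo luminescence after 30 min at RT.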
p53 reactivation – qHTS assay for re-activators of p53 using a Luc reporter; H1299 p53-A138V BP100-luciferase reporter, luminescence, 24 h; actives 0.063% (n = 320,000); Potency, µM (highest dose often 92.2 µM), for inactives: at the highest dose activity change, positive = activation, hits mostly activators; also: % of control where 0% means no effect; nearly all actives have a fitted effect of over 45% in size
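H1299 (p53-null), stable ts p53-A138V + BP100-Luc; 1000 cells/well, Opti-MEM/10% FBS; cpd 4 pt, 1:5; 24 h, 37 deg C, 5% CO2; detection reagent 10 min RT; luminescence.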
SMN2 splice enh – qHTS Assay for Enhancers of SMN2 Splice Variant Expression; HEK293 SMN2-luciferase splicing reporter, luminescence, 30-36 h; Potency, µM (doses to about 46.1 µM), without a hit: at the top dose activity change, positive = activation, most hits filed as activators; actives 2.8% (n = 210,000); also: % of control where 0% means no effect; nearly all actives have a fitted effect of over 55% in size
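qHTS luciferase splicing reporter: luminescence rises when SMN2 exon 7 is included in transfected HEK293 cells. Compound exposure lasted 30-36 h at 37C, with 4.5 mM final sodium butyrate as control, followed by a ONE-Glo read.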
* = called active by the depositor; ? = inconclusive; . = no result shown; [ ] = remark or other dose. Only some compounds are listed: those with a hit (about 7.3% of all), similar ones and a draw of the others. Calls follow the shape of the dose curve; as a rule, active = well fitted curve in the direction sought with a large enough effect; inconclusive = small, poorly fitted or top-dose-only effect, or another doubt; inactive = no such curve, though single readings can be large; an effect the other way counts as inactive or inconclusive. Potency is read from the fitted curve at half-maximal effect.

SMILES	NPC1 prom act	Rab9 prom act	FLuc counter	ELG1 genotoxic	p53 reactivation	SMN2 splice enh
O=C(CN1C(=O)NC(c2ccccc2)(c2ccccc2)C1=O)NCCc1ccc(F)cc1	.	.	.	-2%	-6%	.
Cc1ccc(C)c(N2CCN(C(=O)Nc3cn(CC(C)C)c(=O)c4ccccc34)CC2)c1	.	.	6%	.	.	.
O=C(c1cnccn1)N1CCC[C@@]2(CCN(c3cccc(-c4ccccc4)c3)C2)C1	.	.	.	.	.	-15%
O=C(c1cc(-c2ccc(Cl)c(Cl)c2)on1)N1CCCCC1	2.8µM*	1µM*	4.3µM*	?	?	22µM*
Cc1cc(C(=O)CN2C(=O)c3ccccc3C2=O)c(C)n1Cc1cccs1	0.5µM*	0.4µM*	0.85µM*	?	16%	14µM*
COc1ccc(-c2nnc(-c3ccc(OCC(C)C)cc3)o2)cc1	3%	4%	?	1%	3%	-15%
C=CCn1c(CC(=O)OC)csc1=Nc1ccc(C(C)=O)cc1	?	-6%	?	7%	?	-15%
S=c1[nH]nc(-c2cccs2)n1/N=C/c1cn(-c2ccccc2)nc1-c1cccs1	?	?	0.67µM*	?	19%	.
Cc1cccc2sc(NNC(=O)c3cc(=O)c4ccccc4o3)nc12	?	?	4.8µM*	?	24%	.
COc1cc(/C=C(\C#N)C(=O)N2CCc3ccccc32)ccc1O	-1%	-7%	17µM*	0%	5%	.
CC(C)c1ccc(S(=O)(=O)N2CCC(n3c(C(F)(F)F)nc4cccnc43)CC2)cc1	.	.	-6%	.	.	.
c1ccc(Nc2nc(CSc3ncn[nH]3)cs2)cc1	?	?	15µM*	11%	18%	-28%
COC(=O)c1ccc(NC(=O)Nc2ccc3c(c2)OCO3)cc1	?	?	6.7µM*	?	-14%	.
Cc1ccc(S(=O)(=O)Nc2ccccc2N(C)S(=O)(=O)c2ccc(C)cc2)cc1	-2%	-1%	2%	-2%	1%	.
CCCc1ccc(C(=O)Cn2nc(C(=O)O)c3ccccc3c2=O)cc1	-1%	0%	?	0%	20%	-4%
Cc1ccc(C(=O)Nc2cccc(-c3cn4ccccc4n3)c2)cc1	24%	?	6µM*	1%	4%	.
Cc1cccc(-n2nnc(C(=O)Nc3ccc(F)cc3)c2N)c1	1.6µM*	2.8µM*	6µM*	13%	?	10µM*
O=C(COC(=O)c1ccc(Br)o1)Nc1ncc([N+](=O)[O-])s1	17%	22%	17µM*	4%	?	.
Cc1ccc(C(=O)Oc2oc(-c3ccco3)nc2C=Nc2ccccc2)cc1	29%	?	15µM*	14%	11%	23%
COc1cc(C(=O)Nc2ccc3c(c2)OCCO3)c(-n2cnnn2)cc1OC	-5%	-3%	1%	0%	2%	-7%
CN(C)S(=O)(=O)c1ccc(C(=O)Nc2cccc(C(=O)N3CCOCC3)c2)cc1	0%	1%	-2%	-3%	2%	.
CC(=O)N1c2ccc(N=Cc3cc(Br)cc(Br)c3O)cc2CC1C (centres undefined)	-3%	1%	9.5µM*	2%	-1%	.
COc1ccc(Br)cc1CNC(=O)c1nn(-c2ccc(C)cc2)c(=O)c2c1c1ccccc1n2C	.	.	-4%	.	.	1%
CC(=O)c1ccc(OC(=O)c2cccs2)cc1	5%	-4%	12µM*	-7%	?	10%
CCc1nc(C)cn1S(=O)(=O)c1ccc(Cl)c(Cl)c1OC	.	.	-2%	.	.	-76%
SMILES	NPC1 prom act	Rab9 prom act	FLuc counter	ELG1 genotoxic	p53 reactivation	SMN2 splice enh
Cc1cccc(NC(=O)CN2C(=O)N/C(=C/c3cc(C)n(C(C)C)c3C)C2=O)c1	1%	-1%	?	3%	-5%	-9%
O=C(Nc1ccncc1)c1ccc(F)cc1	1%	0%	4%	2%	-1%	-13%
C=CCN=c1scc(-c2ccco2)n1/N=C/c1ccc(O)c(O)c1O	20%	?	4.8µM*	?	17%	.
COc1cc(NC2c3ccccc3C(=O)N2c2ccc(C)cn2)cc(OC)c1OC (centres undefined)	?	?	?	?	?	11µM*
c1ccc(CNc2ccnc(-c3ccc4c(c3)OCO4)n2)cc1	.	.	.	.	.	13µM*
c1ccc(-c2nc(N3CCN(c4ccccc4)CC3)nc(-n3ccnc3)n2)cc1	-8%	0%	2%	-10%	2%	.
Cc1ccc(-n2c(C)cc(C(=O)COc3cccnc3[N+](=O)[O-])c2C)cc1	-2%	-5%	17µM*	?	?	-42%
c1coc(-c2nnc(-c3cccs3)o2)c1	?	?	?	?	16%	11µM*
O=C(/C=C/c1ccc2c(c1)OCO2)c1cccnc1	2%	-1%	15µM*	1%	5%	.
COc1ccc2c(CNC3CCCCCC3)c(C(=O)O)n(Cc3ccc(C)cc3)c2c1	.	.	-5%	.	.	.
Cc1ccc(NC(=O)c2oc3ccc4c(c3c2C)C(=O)CC(C)(C)O4)c(C)c1	.	.	4.3µM*	.	.	.
O=C(N1CCOCC1)N1CCN(c2nc(-c3ccccc3)cs2)CC1	30%	?	21µM*	-5%	5%	0%
O=C(Cn1c(=O)n(-c2ccccc2)c(=O)c2c3c(sc21)CCCC3)Nc1cccc(F)c1	.	.	-1%	.	.	-8%
O=C(NCCN1CCOCC1)c1cc(-c2ccccc2Cl)on1	-2%	-8%	?	9%	11%	.
CCOC(=O)c1sc(/N=C/c2c(O)ccc3ccccc23)cc1C	3%	2%	19µM*	0%	14%	-34%
CCc1ccc(C(=O)CC2(O)C(=O)N(CCc3ccccc3)c3ccc(Cl)cc32)cc1 (centres undefined)	.	.	-8%	.	.	-11%
COc1ccccc1OCCOCCOc1ccc(C)cc1Br	-7%	-3%	-11%	0%	1%	5%
